Several values for one entry are separate records, joined by “and”; a condition that tells them apart may be missing. Identical values can stand only once. Results filed as inconclusive are left out. Activity calls are given as the source filed them. Calls come from the whole dose curve; as a rule, active = well fitted inhibition curve with a large enough effect; inconclusive = small, poorly fitted or top-dose-only effect; inactive = no such curve, though single readings can be large or run the other way.
Test system: not listed separately
Experiment: Primary qHTS for inhibitors of nuclear receptor binding SET domain protein 2 (NSD2) in an RCH-ACV wild type WT cells (2C) (AID 1645877); note: nearly all actives have a fitted effect of over 70% in size; note: potency is the fitted concentration of half-maximal effect; for activity change, negative = cell killing: % is set by controls: 0 for no effect and ±100 for the full control effect
Conditions: RCH-ACV (leukaemia line) NSD2 WT (2C) viability, CellTiter-Glo, 72 h; series mostly up to 44.9 µM; activity change, negative = cell killing: at the top concentration
For COC(=O)C1=CO[C@@H](O[C@@H]2O[C@H](CO[C@@H]3O[C@H](COC(=O)/C=C/c4cc(OC)c(O)c(OC)c4)[C@@H](O)[C@H](O)[C@H]3O)[C@@H](O)[C@H](O)[C@H]2O)[C@@H]2C(CO)=CC[C@H]12, the “outcome” value was “inactive [at 17.3 µM]”.
For CC1(C)CC[C@]2(C(=O)O[C@@H]3O[C@H](CO)[C@@H](O)[C@H](O)[C@H]3O)CC[C@]3(C)C(=CCC4[C@@]5(C)C[C@@H](O)[C@H](O)C(C)(C)C5CC[C@]43C)C2[C@@H]1O (some centres undefined), the “activity change, negative = cell killing” value was -15.3% [at 17.3 µM] (inactive).
In the case of [N-]=[N+]=N[C@]1(CO)O[C@@H](n2ccc(=O)[nH]c2=O)[C@@H](O)[C@@H]1O, the “outcome” value is reported as “inactive”.
With CCOc1cc2ncc(C#N)c(Nc3ccc(F)c(Cl)c3)c2cc1NC(=O)/C=C/CN(C)C the Potency was 1.03 µM (active) and 590 nM (active).
In the case of CC(C)CCC1(O)C(=O)C(C)(C)C(O[C@@H]2O[C@H](CO)[C@@H](O)[C@H](O)[C@H]2O)C(C)(C)C1O (some centres undefined), the “activity change, negative = cell killing” value is reported as -20.1% [at 17.3 µM] (inactive).
In the case of COc1cc(N2CCC(N3CCN(C)CC3)CC2)ccc1Nc1ncc(Cl)c(-c2c[nH]c3ccccc23)n1, the Potency is reported as 1.84 µM (active).
For COc1cc2nc(N3CCCC3)nc(NCCCCCN3CCCC3)c2cc1OC, the Potency was 5.15 µM (active).
In the case of C[C@@]1(O)[C@H](O)[C@@H](CO)O[C@H]1n1ccc(N)nc1=O, the Potency is reported as 23 µM (active).
For CCN(CC)CCN(Cc1ccc(-c2ccc(C(F)(F)F)cc2)cc1)C(=O)Cn1c(SCc2ccc(F)cc2)nc(=O)c2c1CCC2, the Potency was 3.65 µM (active).
In the case of Oc1ccc(CNc2ccccc2F)c2cccnc12, the Potency is reported as 4.09 µM (active).
In the case of C=C(C(=O)O)[C@@H]1CC[C@@]2(C)CC[C@H](O)[C@@]2(C(C)=O)C1, the Potency is reported as 16.3 µM (active).
In the case of CN1CCc2nc(C(=O)N[C@@H]3C[C@@H](C(=O)N(C)C)CC[C@@H]3NC(=O)C(=O)Nc3ccc(Cl)cn3)sc2C1, the “activity change, negative = cell killing” value is reported as -24.2% (inactive).
With CC(C)c1cc(C(=O)N2CC[C@H](NC(=O)C3CC3)C2)n[nH]1 the “activity change, negative = cell killing” value was -36.8% (inactive).
With N#Cc1ccc(-c2cnc3[nH]cc(NC(=O)c4cccnc4)c3c2)cc1 the Potency was 5.15 µM (active).
For CC(C)=CCC(O)/C(C)=C/CO[C@@H]1O[C@H](CO)[C@@H](O)[C@H](O)[C@H]1O (some centres undefined), the “activity change, negative = cell killing” value was -12.8% (inactive).
In the case of C=C(C)C(=O)OC1CC2(C)OC(=CC2=O)C(=C)CC2OC(=O)C(COC)C12 (centres undefined), the Potency is reported as 1.79 µM (active).
For CN1CCN(C(=O)c2ccc3cc(CCNc4ncnc5ccc(C#N)cc45)ccc3c2)CC1, the Potency was 1.32 µM (active).
With CC(C)C(NC(=O)c1ccc2ccccc2n1)C(=O)NC(CC(=O)O)C(=O)COc1c(F)cccc1F (centres undefined) the “activity change, negative = cell killing” value was -1.09% (inactive).
With Cc1cc(OCc2nnc(SC3CCCC3)n2-c2cccnc2)ccc1-c1ccc(S(C)(=O)=O)cc1 the Potency was 1.45 µM (active).
With C[C@@H](Oc1cc(-n2cnc3ccc(OC4CCN(C)CC4)cc32)sc1C(N)=O)c1ccccc1C(F)(F)F the Potency was 0.0258 µM (active).
With C=C1C(=O)OC2C1CCC(=C)C1CC(OC(C)=O)C(=C)C12 (centres undefined) the Potency was 3.25 µM (active).
In the case of CN(C)c1nc(NC2CCC(NCCc3ccc(Br)cc3OC(F)(F)F)CC2)nc2ccccc12 (centres undefined), the Potency is reported as 2.58 µM (active).
With CC(Oc1cc(-n2cnc3ccc(CN4CCN(C)CC4)cc32)sc1C(N)=O)c1ccccc1C(F)(F)F (centres undefined) the Potency was 0.649 µM (active).
With COc1ccc(CCO[C@@H]2O[C@H](CO[C@@H]3OC[C@H](O)[C@H](O)[C@H]3O)[C@@H](O)[C@H](O)[C@H]2O)cc1 the “activity change, negative = cell killing” value was -15.1% [at 17.3 µM] (inactive).
In the case of Cc1ccc([N+](=O)[O-])cc1S(=O)(=O)N(C)/N=C/c1cnc2ccc(Br)cn12, the Potency is reported as 20.6 nM (active) and 74.2 nM (active).
In the case of COC(=O)C1=CO[C@@H](O[C@@H]2O[C@H](CO)[C@@H](O)[C@H](O)[C@H]2O)[C@H]2[C@@H]1CC(OC)O[C@@H]2C (some centres undefined), the “activity change, negative = cell killing” value is reported as 1.15% [at 17.3 µM] (inactive).
For CC(C)C[C@H](CC(=O)NO)C(=O)N[C@@H](Cc1ccc2ccccc2c1)C(=O)N[C@@H](C)C(=O)NCCN, the “activity change, negative = cell killing” value was -10.4% (inactive).
With CCS(=O)(=O)N1CCN(c2ccc(Nc3ncc(C(N)=O)c(NC4CC4)n3)cc2)CC1 the Potency was 258 nM (active) and 417 nM (active).

Molecular target: Catechol O-methyltransferase (Homo sapiens) (UniProt P21964)
Sequence (P21964 whole entry, looked up): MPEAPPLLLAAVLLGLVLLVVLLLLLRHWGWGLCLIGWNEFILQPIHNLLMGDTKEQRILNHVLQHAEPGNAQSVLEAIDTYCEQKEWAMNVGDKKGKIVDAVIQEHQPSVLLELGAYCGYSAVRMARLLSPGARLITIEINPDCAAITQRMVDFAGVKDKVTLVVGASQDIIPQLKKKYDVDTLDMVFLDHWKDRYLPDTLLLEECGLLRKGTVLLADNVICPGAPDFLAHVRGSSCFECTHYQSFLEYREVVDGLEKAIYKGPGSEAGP
Experiment: Confirmatory Screen for Target Class Profiling of Small Molecule Inhibitors of Methyltransferases (AID 1745852)
Conditions: MTase-Glo luminescence, SAH detection, recombinant enzyme; measured here: COMT max response; stronger effect = lower value
With CC(O)(CC(=O)O)CC(=O)OCc1ccc(O[C@@H]2O[C@H](CO)[C@@H](O)[C@H](O)[C@H]2O)cc1 (some centres undefined) the activity was -58.1%.
In the case of C[C@]12C[C@@H](O)[C@@H]3C[C@@]1(O[C@@H]1O[C@H](CO)[C@@H](O)[C@H](O)[C@H]1O)[C@]3(COC(=O)c1ccccc1)C(=O)O2, the activity is reported as -66.1%.
For Cc1cc(N(C)C)ccc1-c1nc2ccc(-c3nc4ccc(N5CCN(C)CC5)cc4[nH]3)cc2[nH]1, the activity was -4.96%.
In the case of COc1cc2c(NC3CCN(CC4CCCCC4)CC3)nc(N3CCCN(C(C)C)CC3)nc2cc1OCCCN1CCCCC1, the activity is reported as -7.99%.
COc1cc(NC(=O)Nc2cccc(CNC(=O)O[C@H]3CCOC3)c2)ccc1-c1cnco1 gave an activity of -5.78%.
For O=C(c1ccccc1)c1ccc2nc(NC(=O)c3csc(C4CCN(c5ncnc6ccsc56)CC4)n3)[nH]c2c1, the activity was -7.12%.
For CCCCc1nc2cc(/C=C/C(=O)NO)ccc2n1CCN(CC)CC, the activity was -23.3%.
For CC1=CC(=O)C2(OC3OC(C)C(O)C(OC(=O)/C=C/c4ccccc4)C3O)C=COC(OC3OC(CO)C(O)C(O)C3O)C12 (centres undefined), the activity was -48.2%.
In the case of CN1CCN(C2CCC(n3cc(-c4ccc(Oc5ccccc5)cc4)c4c(N)ncnc43)CC2)CC1 (centres undefined), the activity is reported as -15.7%.
Cc1cc(O)c(-c2ccc([C@@H](C)CN(C)C)cc2)c2c1[nH]c(=O)c1sccc12 showed an activity of -22.7%.
For COC(=O)C1=CO[C@@H](O[C@@H]2O[C@H](CO[C@@H]3O[C@H](COC(=O)/C=C/c4cc(OC)c(O)c(OC)c4)[C@@H](O)[C@H](O)[C@H]3O)[C@@H](O)[C@H](O)[C@H]2O)[C@@H]2C(CO)=CC[C@H]12, the activity was -63.8%.
CC1(C)CC[C@]2(C(=O)O[C@@H]3O[C@H](CO)[C@@H](O)[C@H](O)[C@H]3O)CC[C@]3(C)C(=CCC4[C@@]5(C)C[C@@H](O)[C@H](O)C(C)(C)C5CC[C@]43C)C2[C@@H]1O (some centres undefined) gave an activity of -85.2%.
CCOc1cc2ncc(C#N)c(Nc3ccc(F)c(Cl)c3)c2cc1NC(=O)/C=C/CN(C)C gave an activity of -96.3%.
Compound CC(C)CCC1(O)C(=O)C(C)(C)C(O[C@@H]2O[C@H](CO)[C@@H](O)[C@H](O)[C@H]2O)C(C)(C)C1O (some centres undefined) has an activity of -56.9%.
COc1cc(N2CCC(N3CCN(C)CC3)CC2)ccc1Nc1ncc(Cl)c(-c2c[nH]c3ccccc23)n1 showed an activity of -23.6%.
Compound COc1cc2nc(N3CCCC3)nc(NCCCCCN3CCCC3)c2cc1OC has an activity of -4.52%.
In the case of CCN(CC)CCN(Cc1ccc(-c2ccc(C(F)(F)F)cc2)cc1)C(=O)Cn1c(SCc2ccc(F)cc2)nc(=O)c2c1CCC2, the activity is reported as -2.67%.
Oc1ccc(CNc2ccccc2F)c2cccnc12 showed an activity of -81.9%.
In the case of C=C(C(=O)O)[C@@H]1CC[C@@]2(C)CC[C@H](O)[C@@]2(C(C)=O)C1, the activity is reported as -66.3%.
N#Cc1ccc(-c2cnc3[nH]cc(NC(=O)c4cccnc4)c3c2)cc1 gave an activity of 1.05%.
CC(C)=CCC(O)/C(C)=C/CO[C@@H]1O[C@H](CO)[C@@H](O)[C@H](O)[C@H]1O (some centres undefined) gave an activity of -52%.
Work on C=C(C)C(=O)OC1CC2(C)OC(=CC2=O)C(=C)CC2OC(=O)C(COC)C12 (centres undefined) yielded an activity of -94%.
CN1CCN(C(=O)c2ccc3cc(CCNc4ncnc5ccc(C#N)cc45)ccc3c2)CC1 showed an activity of -7.48%.
With C[C@@H](Oc1cc(-n2cnc3ccc(OC4CCN(C)CC4)cc32)sc1C(N)=O)c1ccccc1C(F)(F)F the activity was -76.5%.
With C=C1C(=O)OC2C1CCC(=C)C1CC(OC(C)=O)C(=C)C12 (centres undefined) the activity was -65.1%.
CN(C)c1nc(NC2CCC(NCCc3ccc(Br)cc3OC(F)(F)F)CC2)nc2ccccc12 (centres undefined) gave an activity of -10.3%.
Compound CC(Oc1cc(-n2cnc3ccc(CN4CCN(C)CC4)cc32)sc1C(N)=O)c1ccccc1C(F)(F)F (centres undefined) has an activity of -36.6%.
COc1ccc(CCO[C@@H]2O[C@H](CO[C@@H]3OC[C@H](O)[C@H](O)[C@H]3O)[C@@H](O)[C@H](O)[C@H]2O)cc1 showed an activity of -55.1%.
Work on Cc1ccc([N+](=O)[O-])cc1S(=O)(=O)N(C)/N=C/c1cnc2ccc(Br)cn12 yielded an activity of -16.2%.
COC(=O)C1=CO[C@@H](O[C@@H]2O[C@H](CO)[C@@H](O)[C@H](O)[C@H]2O)[C@H]2[C@@H]1CC(OC)O[C@@H]2C (some centres undefined) showed an activity of -63.3%.
CCS(=O)(=O)N1CCN(c2ccc(Nc3ncc(C(N)=O)c(NC4CC4)n3)cc2)CC1 gave an activity of -6.02%.

— PubChem BioAssay (NCATS)
